Laboratory results reported in PubChem BioAssay AID556 (SRMLSC, 2006).
Hit rate of the full screen: of about 65,000 compounds, about 320 (0.49%) were called active.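 Rule for the calls: active = the 320 compounds with the highest percent inhibition in the single-dose primary screen, excluding strongly autofluorescent ones (cut at about 32% in these data); inactive = the rest, inconclusive results apart.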 This excerpt belongs to a sample that is enriched for actives.

What follows are compounds tested on diphosphomevalonate decarboxylase (Streptococcus pneumoniae D39) (assay: diphosphomevalonate decarboxylase activity blockers – biochemical, PK/LDH-coupled NADH fluorescence, primary screen (AID 556;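 for inhibition: kinetic rate of NADH fluorescence loss reporting ADP formed by the decarboxylase; 0% = full reaction rate with carrier and 100% = no-substrate background rate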)). Conditions: purified DPM-DC, at 10 µM; stronger effect = higher value unless noted.

SMILES | inhibition | outcome
CCOC(=O)CSc1nccc(N(C)C)c1C#N | inactive | –
Cc1ccc(N(C(=O)CC2NC(=O)NC2=O)C2(C(=O)NC3CCCC3)CCCCC2)cc1 (stereo not given) | inactive | –
O=C(c1cc(-c2cccc(O)c2)on1)N1CCc2ccccc2C1 | 1% (inactive) | –
CCOC(=O)/C=c1\s/c(=C\c2ccccc2OC)c(=O)n1CC(=O)N1CCOCC1 | 4% (inactive) | –
COc1ccc(S(=O)(=O)N2CCC(C(=O)N3CCc4ccccc4C3)CC2)cc1OC | inactive | –
CCOC(=O)c1ccc(N2C(=O)CC(N3CC(C)OC(C)C3)C2=O)cc1 (stereo not given) | inactive | –
Cc1ccc(N2CCN(c3ccc(C)cc3)C2c2ccccn2)cc1 | inactive | –
N#CCCN1CCN(S(=O)(=O)c2ccc(S(=O)(=O)N3CCCC3)cc2)CC1 | 7% (inactive) | –
Cc1ccc2cc3cc(C(=O)N4CCCCCC4)oc3nc2c1 | 33% (active) | –
CCOc1ccccc1N(CC(=O)Nc1ccccc1C(=O)OC)S(C)(=O)=O | inactive | –
Cc1oc(-c2ccccc2F)nc1CS(=O)(=O)CC(=O)NCCCN(C)C1CCCCC1 | 9% (inactive) | –
COc1cccc(C2/C(=C(/O)c3ccncc3)C(=O)C(=O)N2CCCN(C)C)c1 (stereo not given) | 16% (inactive) | –
O=C(c1cc(-c2cccs2)on1)N1CCCCC1 | inactive | –
Cn1c2c(c(=O)n(C)c1=O)C1c3ccccc3OCC1C(C)(C)O2 (stereo not given) | 10% (inactive) | –
CN(CC(=O)NC1CCCCC1)S(=O)(=O)c1cccc2cccnc12 | inactive | –
COc1ccc(C2CC(c3ccc(Cl)cc3Cl)Nc3nc(N)nn32)cc1OC (stereo not given) | inactive | –
CC1(C)CC(CCC(=O)Nc2ccccc2Cl)C(=O)O1 (stereo not given) | inactive | –
CSc1ccc(NC(=O)N2CC(C)OC(C)C2)cc1 (stereo not given) | inactive | –
CCOC(=O)c1ccc(N2C(=O)CC(Sc3nc(O)c(CC)c(=O)[nH]3)C2=O)cc1 (stereo not given) | inactive | –
Cc1cc(=O)[nH]c(=S)[nH]1 | inactive | –
COc1ccc(-n2nnc3c(=O)n(CC(=O)N4CCC(Cc5ccccc5)CC4)cnc32)cc1 | inactive | –
COc1cc(Cl)c(S(=O)(=O)N2CCN(Cc3ccc4c(c3)OCO4)CC2)cc1Cl | inactive | –
CC(=O)c1cc(-c2ccccc2)[nH]c1N1CCCC1 | 1% (inactive) | –
Cc1nc(C)c(C(=O)Nc2cccc(C)c2C)o1 | inactive | –
COc1ccc(-n2c(Cc3cccn3C)nnc2SCC(=O)Nc2cc(C)cc(C)c2)cc1 | inactive | –

SMILES | inhibition | outcome
CCOC(=O)c1c(-n2cnnn2)sc(C)c1C | 2% (inactive) | –
O=C(CSc1nnnn1C1CCCC1)Nc1ccc2c(c1)OCCO2 | inactive | –
COc1ccc(OC)c(NC(=O)CN2CCN(C(=O)c3ccco3)CC2)c1 | inactive | –
Cc1nc(SCC(=O)Nc2cc(C)on2)c2c(C)c(C)sc2n1 | inactive | –
CC(=O)NCC(=O)N(C)C(C(=O)Nc1ccc2c(c1)OCCO2)c1ccccc1 (stereo not given) | inactive | –
Cc1cc(=O)cc(C)[nH]1 | 42% (active) | –
CCC(c1nnnn1Cc1ccccc1)N(Cc1cc2cc(OC)ccc2[nH]c1=O)CC1CCCO1 (stereo not given) | 5% (inactive) | –
O=C1[C@@H]2C(Cc3ccc(O)cc3)NC3(C(=O)Nc4ccc(F)cc43)[C@@H]2C(=O)N1c1ccc(F)cc1 (stereo not given in full) | inactive | –
CCOc1ccc(-c2nnn(CC(=O)N3CCN(c4ccc(F)cc4)CC3)n2)cc1OCC | 0% [measured here: pilot screen trials, stronger effect = higher value] | inactive
COc1ccc(CCNC(=O)CN2CCC(n3nnc4cc(F)ccc43)CC2)cc1OC | inactive | –
COc1ccc2[nH]c(=O)c(CN(CC3CCCO3)C(=O)Nc3ccccc3)cc2c1 (stereo not given) | 33% (active) | –
Cc1cc(C)cc(OCc2nnc(SCC(=O)OC3CCCCC3)o2)c1 | inactive | –
O=C(Oc1ccccc1)c1ccc2nccnc2c1 | inactive | –
Cc1ccc(C(=O)N2CCCCCC2)cc1Br | inactive | –
CCOC(=O)CNC(=O)CSc1nnc(COc2ccc(Cl)cc2)n1CC | 2% (inactive) | –
CCOC(=O)c1sc(NC(=O)c2cc(S(=O)(=O)N3CCOCC3)ccc2C)nc1C | 11% (inactive) | –
Cc1ccc(S(=O)(=O)N2CCCC2C(=O)NCc2ccco2)cc1 (stereo not given) | 4% (inactive) | –
O=C1NC2(CCCCC2)N=C1c1ccccc1 | inactive | –
O=C(O)CCCC(=O)Nc1ccccc1-n1ccnc1 | inactive | –
COc1ccc2[nH]c(=O)c(CN(Cc3nnnn3CCc3ccccc3)CC3CCCO3)cc2c1 (stereo not given) | 2% (inactive) | –
O=C(O)c1ccc(-n2cccc2)cc1O | 1% (inactive) | –
CCOc1ccc(/C(O)=C2/C(=O)C(=O)N(Cc3cccnc3)C2c2ccc(N(C)C)cc2)c(C)c1 (stereo not given) | 2% (inactive) | –
CC(C)c1nc(-c2ccccn2)no1 | inactive | –
CCOC(=O)CCCNC(=O)CN1C(=O)NC(CCc2ccccc2)C1=O (stereo not given) | inactive | –
